Measured values reported in PubChem BioAssay (NCI).
Where “and” joins values, the source holds several entries; their conditions need not be identical. Identical values can stand only once. About 83,000 compounds went through this panel and 20% of them were active in at least one assay; those are over-represented in the sample as a whole.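 The test compound was applied at a single concentration to cells in 96-well plates for 48 hours, and percent growth was recorded.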 Values without a mark were called inactive. Calls of active or inactive are those of the source. The calls were made as follows: active = growth percent below 10; inactive = the rest.

System: MDA-MB-468 breast
Assay: NCI-60 one-dose screen, 48 h (100 = growth as untreated, 0 = no growth, -100 = all killed)
Settings: 10 µM unless noted

| SMILES | growth |
| --- | --- |
| CCC(=O)Oc1ccc(/C=N/NC(N)=S)nc1 | 18.7% |
| Cc1cccc(N=Cc2ccccc2O)c1C | 103% |
| Cc1cc(Cl)ccc1Nc1nc(C(F)(F)F)ccc1C(=O)NCC(=O)N/N=C/c1c(Cl)cccc1Cl | 105% |
| CNC(=O)c1cc(-n2ccc3cc(NC(=O)Nc4ccc(N5CCN(C)CC5)c(C(F)(F)F)c4)ccc32)ccn1 | 59.7% |
| Cn1cnc([N+](=O)[O-])c1S(=O)(=O)Oc1ccccc1 | 77.4% |
| COc1ccc(C(O)(CCC(C)C)C(CN2CCOCC2)c2ccc(Cl)cc2)cc1 (stereo not given) | 80.6% |
| Nc1nc2c(c3ncncc13)C(c1cccc(C(F)(F)F)c1)Cc1ncncc1-2 (stereo not given) | -10.4% (active) |
| Nc1c(Cl)cc2c(c1Br)C(=O)c1ccccc1C2=O | 85.4% |
| Cn1cc(-c2cc(N)n3nc(-c4cn(C)c5ccc(Cl)cc45)cc3n2)c2cc(Cl)ccc21 | 96.3% |
| O=[N+]([O-])c1ccccc1NCSc1ccc(Cl)cc1 | 92.1% |
| COc1ccc(C2=CC(c3cc(OC)c(OC)c(OC)c3)NC(=O)N2)cc1OC (stereo not given) | -12.6% (active) |
| CC1(C)OC2C(CO)OC(n3ccc(=O)[nH]c3=O)C2O1 (stereo not given) | 127% |
| Cc1cc(C)cc(NC2=C(Cl)C(=O)c3nc(C)ccc3C2=O)c1 | -75.8% (active) |
| NC(=S)N/N=C/c1cc(-c2cccc(N)c2)ccn1 | -11.8% (active) |
| Brc1ccc2[nH]cc(-c3nonc3-c3c[nH]c4ccccc34)c2c1 | 62.9% |
| O=C(Nc1ccc(Br)cc1F)c1cc(Cl)ccc1O | -14.5% (active) |
| CCOC(=O)c1cnc2sc(-c3ccc(OC)cc3)nc2c1Cl | 90.4% |
| CC1CC(O)CC(C)(C)C1.CC1CC(O)CC(C)(C)C1.CC1CC(O)CC(C)(C)C1.CC1CC(O)CC(C)(C)C1.[Ti] (stereo not given) | 115% |
| Cc1cccc2c1NC(=O)C2(c1ccc(O)cc1)c1ccc(O)cc1 | -11% (active) |
| CCCOc1ccc2nc(NC(=O)OC)[nH]c2c1 | -3.99% (active) |

| SMILES | growth |
| --- | --- |
| CCOC(=O)C1=C(C)NC(C)=C(C(=O)OC(C)C)C1c1cccc(C#N)c1 (stereo not given) | 79.4% |
| Oc1c(CN2CCCCC2)ccc2cccnc12 | 72.3% and 81.8% |
| CS(=O)(=O)Nc1cc(-c2ccc3ncnc(Nc4ccc5[nH]ncc5c4)c3c2)cnc1Cl | 16.6% |
| CCCCOc1ccc(NC(=O)Nc2nnc(C)s2)cc1 | 103% |
| N=C(N)c1ccc(-c2ccc(-c3ccc(-c4cccs4)s3)s2)cc1F | 79.5% |
| CCOC(=O)CCC[P+](c1ccccc1)(c1ccccc1)c1ccccc1 | 6.56% (active) |
| Cc1ccc(S(=O)(=O)NNC(=O)/C(=C\c2ccc(Cl)cc2)c2nc3ccccc3s2)cc1 | 111% |
| CC(C)Cn1cnc2c(=O)[nH]c(N)nc21 | 91.6% |
| COc1ccc2cc(C(=O)c3coc4ccc(O)cc34)ccc2c1 | 126% |
| COc1ccc2c(c1)c(C(=O)c1nc(-c3cn(C)c4ccccc34)no1)cn2C | 108% |
| CN(C)CCC(=O)c1c[nH]c2ccccc12 | 106% |
| COc1ccc2occ(C3=C(c4c[nH]c5ccccc45)C(=O)NC3=O)c2c1 | -2.93% (active) |
| CC1=C(C)C(=O)C(Nc2ccc3c(c2)OCO3)=C(Br)C1=O | 36.3% |
| NC(=NCCCOc1ccc(F)cc1)Nc1ccc(Cl)cc1 | 12.5% |
| CN(C)S(=O)(=O)c1oc(-c2ccccc2)nc1C#N | 35% |
| CN(C)CCN1C(=O)c2cccc3c(/C=C/CN4C(=O)c5cccc6cccc(c56)C4=O)ccc(c23)C1=O | 88.9% |
| Cc1ccc(-c2nc(N3CCCNCC3)c3oc(-c4ccccc4)nc3n2)cc1 | -76.2% (active) |
| COc1ccc2c(c1)c(-c1nc(-c3c[nH]c4ccncc34)cs1)cn2C | -60.8% (active) |
| Fc1ccc(Nc2ccc3cc(OCCCN4CCOCC4)ccc3n2)cc1F | 52.8% |
| O=C(Nc1ccccc1Cl)c1c[nH]c(=O)c(-c2ccc(N3CCCOC4(CC4)C3)cc2)c1 | 9.39% (active) |
